{
  "source": "PubChem BioAssay (NCATS)",
  "note": "Inconclusive results are not listed. Entries that show only a call come without a potency. Calls of active or inactive are those of the source. Calls come from the whole dose curve; as a rule, active = well fitted inhibition curve with a large enough effect; inconclusive = small, poorly fitted or top-dose-only effect; inactive = flat fitted curve, though single readings scatter.",
  "data": [
    {"molecular_target": "Calcium and integrin-binding protein 1 (Homo sapiens) (UniProt Q99828)", "sequence (Q99828 whole entry, looked up)": "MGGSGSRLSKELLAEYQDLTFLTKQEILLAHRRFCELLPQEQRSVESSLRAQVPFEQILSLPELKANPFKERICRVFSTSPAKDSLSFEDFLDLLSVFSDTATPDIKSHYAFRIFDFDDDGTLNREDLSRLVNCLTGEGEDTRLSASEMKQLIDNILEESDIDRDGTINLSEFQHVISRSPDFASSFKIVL", "test": "Primary qHTS for Identification of Calcium Integrin Binding Protein 1 (CIB1) Competitor (AID 1508620);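 note: GST tagged CIB1 binding a fluorescein labelled alphaIIb integrin peptide tracer; top concentration of the series differs between compounds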", "settings": "CIB1-GST / FITC-alphaIIb peptide fluorescence polarization; series mostly up to 114 µM", "how_it_was_run": "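CIB1-GST (1 uM final) and compound incubated 15 min at room temperature before adding FITC-alphaIIb peptide tracer (100 nM final). Competition for binding read by fluorescence polarization (ex 480, em 540) after another 15 min at room temperature.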", "values": [
      {"smiles": "Cn1nnnc1Sc1ncnc2scc(-c3ccc(C(=O)OC(C)(C)C)cc3)c12", "Potency": "inactive"},
      {"smiles": "O=[N+]([O-])c1cccc(CSc2nc3ncc(Br)cc3[nH]2)c1", "Potency": "inactive"},
      {"smiles": "Nc1ccc2c(c1)S(=O)(=O)NC2=O", "Potency": "inactive"},
      {"smiles": "Cc1cc(-c2nnc3n2CCCCC3)c(C)n1-c1cccc(C(F)(F)F)c1", "Potency": "inactive"},
      {"smiles": "COc1ccc(C2Oc3ccccc3C(=O)N2Cc2ccccc2)cc1COc1ccc(NC(C)=O)cc1", "note": "(configuration not stated)", "Potency": "inactive"},
      {"smiles": "O=S1(=O)N=C(Sc2cc(C(F)(F)F)cc(C(F)(F)F)c2)c2ccccc21", "Potency": "inactive"},
      {"smiles": "CC(C)(C)OC(=O)N1CCN(c2ccc(NCc3ncc(-c4ccc(C#N)cc4)o3)cc2)CC1", "Potency": "inactive"},
      {"smiles": "CC(C)(C)N=Cc1c(-c2ccccc2)no[n+]1[O-]", "Potency": "inactive"},
      {"smiles": "CS(=O)(=O)c1ccc(C(=O)OCC(=O)N2CCOCC2)cc1[N+](=O)[O-]", "Potency": "inactive"},
      {"smiles": "O=C1c2ccccc2C(=O)N1c1nccs1", "Potency": "inactive"},
      {"smiles": "Cc1ccc(C(=O)Oc2ccc(-c3nc4ccccc4[nH]3)cc2)cc1Br", "Potency": "inactive"},
      {"smiles": "COc1cc(Nc2nc(-c3ccncc3)nc3ccccc23)ccc1NS(C)(=O)=O", "Potency": "inactive"},
      {"smiles": "CC(C)Oc1cccc(-c2ccnc(N3CCC(C(N)=O)CC3)n2)c1", "Potency": "inactive"},
      {"smiles": "CC(=O)c1ccc(N2CCN(S(=O)(=O)c3ccc4c(c3)CCC(=O)N4)CC2)cc1", "Potency": "inactive"},
      {"smiles": "CC(C)c1ccccc1-c1ncc(F)c(NCc2ccc(-n3ccnn3)cc2)n1", "Potency": "inactive"},
      {"smiles": "COc1cc(-c2csc(N3CCC(C(N)=O)CC3)n2)cc(OC)c1OC", "Potency": "inactive"},
      {"smiles": "O=C(Cc1ccccc1)Nc1nnc(-c2ccncc2)s1", "Potency": "inactive"}
    ]}
  ]
}
